# Laboratory results from PMC7862700, “An all-to-all approach to the identification of sequence-specific readers for epigenetic DNA modifications on cytosine”.
# Tests used:
# Test in all cases: DAPPL (digital affinity profiling via proximity ligation, sequencing); 10 mM Tris-HCl pH 7.5, 50 mM NaCl, 1 mM DTT, 4% glycerol, room temperature, 30 min; GST-TFs on glutathione beads, 16-mer random dsDNA library, 0.1% formaldehyde crosslink after washing; high values mean tight binding
# FEV = biological target: T1, FEV (Homo sapiens, UniProt Q99581 1-238); settings: protein: recombinant; tags: N-terminal GST; dsDNA, one strand shown
# T1 sequence: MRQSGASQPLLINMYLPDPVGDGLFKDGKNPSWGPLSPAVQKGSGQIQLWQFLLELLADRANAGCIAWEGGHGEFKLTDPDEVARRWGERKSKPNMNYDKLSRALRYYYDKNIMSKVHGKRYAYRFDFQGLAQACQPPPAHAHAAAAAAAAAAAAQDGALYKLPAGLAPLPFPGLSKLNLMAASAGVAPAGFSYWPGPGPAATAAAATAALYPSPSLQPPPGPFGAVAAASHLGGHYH
# Outline: (§1)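 Each value of binding signal is a hexamer's read frequency for a factor divided by the same hexamer's frequency in the tag-only sample. Barcoded, bead-captured GST fusions of human transcription factors made in yeast were pooled with that sample and incubated with 200 nmole of a random double-stranded 16-mer DNA library in Tris/NaCl/DTT/glycerol buffer at room temperature for 30 min. Washing, 0.1% formaldehyde crosslinking, proximity ligation, PCR and Illumina NextSeq500 sequencing followed.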
# ETV5 = ETV5 (Homo sapiens, UniProt P41161 1-510); settings: protein: recombinant; tags: N-terminal GST; dsDNA, one strand shown
# Sequence of ETV5 (P41161 whole entry): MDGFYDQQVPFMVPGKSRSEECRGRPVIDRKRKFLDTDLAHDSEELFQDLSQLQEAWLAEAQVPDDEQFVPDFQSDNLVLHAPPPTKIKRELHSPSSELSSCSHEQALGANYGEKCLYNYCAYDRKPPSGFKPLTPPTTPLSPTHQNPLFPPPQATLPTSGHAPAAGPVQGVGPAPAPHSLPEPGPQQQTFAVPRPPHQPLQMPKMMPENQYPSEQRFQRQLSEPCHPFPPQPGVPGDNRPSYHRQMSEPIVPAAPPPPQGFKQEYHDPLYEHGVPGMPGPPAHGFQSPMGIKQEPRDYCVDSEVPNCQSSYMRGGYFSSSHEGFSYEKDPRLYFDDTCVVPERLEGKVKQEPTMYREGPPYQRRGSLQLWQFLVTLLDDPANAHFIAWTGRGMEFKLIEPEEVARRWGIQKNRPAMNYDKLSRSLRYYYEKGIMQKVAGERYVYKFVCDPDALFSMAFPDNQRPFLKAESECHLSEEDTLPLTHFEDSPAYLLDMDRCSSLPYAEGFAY
# Outline: as §1
# HSF1 = HSF1 (Homo sapiens, UniProt Q00613 1-529); settings: protein: recombinant; tags: N-terminal GST; chain copies: 3; dsDNA, one strand shown
# Sequence of HSF1 (Q00613 whole entry): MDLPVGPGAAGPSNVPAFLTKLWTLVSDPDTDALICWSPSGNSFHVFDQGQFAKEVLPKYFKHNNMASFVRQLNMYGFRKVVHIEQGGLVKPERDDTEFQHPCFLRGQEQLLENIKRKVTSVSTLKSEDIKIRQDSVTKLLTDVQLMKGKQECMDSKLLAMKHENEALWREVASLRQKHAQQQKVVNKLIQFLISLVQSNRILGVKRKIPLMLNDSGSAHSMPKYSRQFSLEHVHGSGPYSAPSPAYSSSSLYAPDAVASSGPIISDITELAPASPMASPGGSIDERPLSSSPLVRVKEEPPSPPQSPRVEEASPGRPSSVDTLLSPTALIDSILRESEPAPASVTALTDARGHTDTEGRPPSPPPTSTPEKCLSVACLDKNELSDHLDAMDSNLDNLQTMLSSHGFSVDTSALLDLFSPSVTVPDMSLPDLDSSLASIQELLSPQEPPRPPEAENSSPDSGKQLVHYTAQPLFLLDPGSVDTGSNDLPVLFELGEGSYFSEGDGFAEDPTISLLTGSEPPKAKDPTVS
# Outline: as §1
# SPIC = biological target: T2, SPIC (Homo sapiens, UniProt Q8N5J4 1-248); settings: protein: recombinant; tags: N-terminal GST; dsDNA, one strand shown
# T2 sequence: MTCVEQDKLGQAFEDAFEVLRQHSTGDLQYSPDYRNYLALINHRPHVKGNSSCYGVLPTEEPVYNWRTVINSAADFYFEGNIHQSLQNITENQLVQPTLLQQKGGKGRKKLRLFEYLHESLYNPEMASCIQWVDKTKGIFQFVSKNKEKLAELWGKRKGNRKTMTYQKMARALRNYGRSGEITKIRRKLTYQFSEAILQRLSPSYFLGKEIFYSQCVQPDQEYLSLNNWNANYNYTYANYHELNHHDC
# Outline: as §1
# ELF4 = ELF4 (Homo sapiens, UniProt Q99607 1-663); settings: protein: recombinant; tags: N-terminal GST; dsDNA, one strand shown
# Sequence of ELF4 (Q99607 whole entry): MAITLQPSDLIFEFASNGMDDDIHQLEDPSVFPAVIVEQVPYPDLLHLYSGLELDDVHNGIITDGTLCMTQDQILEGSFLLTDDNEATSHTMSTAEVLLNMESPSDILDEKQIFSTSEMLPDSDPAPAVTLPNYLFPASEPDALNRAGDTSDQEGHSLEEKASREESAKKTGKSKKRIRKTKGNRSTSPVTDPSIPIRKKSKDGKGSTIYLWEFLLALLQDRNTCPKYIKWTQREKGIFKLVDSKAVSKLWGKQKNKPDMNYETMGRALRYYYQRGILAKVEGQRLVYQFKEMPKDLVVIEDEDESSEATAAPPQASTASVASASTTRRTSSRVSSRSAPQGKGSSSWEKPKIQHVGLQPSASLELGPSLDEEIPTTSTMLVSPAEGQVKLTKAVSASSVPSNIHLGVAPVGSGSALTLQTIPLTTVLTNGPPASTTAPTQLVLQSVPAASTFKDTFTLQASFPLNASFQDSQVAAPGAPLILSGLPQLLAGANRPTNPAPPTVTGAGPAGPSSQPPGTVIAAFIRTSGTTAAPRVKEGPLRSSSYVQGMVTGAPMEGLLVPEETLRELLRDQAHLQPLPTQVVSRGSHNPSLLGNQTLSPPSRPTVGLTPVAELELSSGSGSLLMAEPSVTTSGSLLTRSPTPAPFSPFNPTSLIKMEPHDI
# Outline: as §1
# ELK4 = biological target: T3, ELK4 (Homo sapiens, UniProt P28324-2 1-405); settings: protein: recombinant; tags: N-terminal GST; dsDNA, one strand shown
# T3 sequence: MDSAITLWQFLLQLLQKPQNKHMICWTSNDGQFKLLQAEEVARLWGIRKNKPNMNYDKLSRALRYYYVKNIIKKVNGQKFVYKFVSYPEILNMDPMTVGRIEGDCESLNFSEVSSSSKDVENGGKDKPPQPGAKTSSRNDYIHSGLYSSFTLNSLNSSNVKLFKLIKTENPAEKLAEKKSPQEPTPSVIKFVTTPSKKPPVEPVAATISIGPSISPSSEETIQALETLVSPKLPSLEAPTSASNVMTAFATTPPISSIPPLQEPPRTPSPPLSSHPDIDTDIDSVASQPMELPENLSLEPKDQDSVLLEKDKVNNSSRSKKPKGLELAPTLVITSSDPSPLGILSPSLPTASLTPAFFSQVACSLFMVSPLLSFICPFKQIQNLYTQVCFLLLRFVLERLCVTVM
# Outline: as §1
# ETV2 = biological target: T4, ETV2 (Homo sapiens, UniProt O00321 1-342); settings: protein: recombinant; tags: N-terminal GST; dsDNA, one strand shown
# T4 sequence: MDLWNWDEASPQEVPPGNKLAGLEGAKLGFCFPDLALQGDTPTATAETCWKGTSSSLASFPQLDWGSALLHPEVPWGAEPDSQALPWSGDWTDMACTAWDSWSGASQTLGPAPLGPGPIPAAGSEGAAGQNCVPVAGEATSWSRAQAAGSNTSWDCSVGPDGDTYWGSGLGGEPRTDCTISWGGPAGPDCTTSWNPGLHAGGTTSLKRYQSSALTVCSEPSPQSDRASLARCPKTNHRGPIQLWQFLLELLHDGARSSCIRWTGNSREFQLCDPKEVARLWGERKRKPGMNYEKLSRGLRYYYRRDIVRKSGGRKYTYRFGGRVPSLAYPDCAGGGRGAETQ
# Outline: as §1
# ELF3 = biological target: T5, ELF3 (Homo sapiens, UniProt P78545 1-371); settings: protein: recombinant; tags: N-terminal GST; dsDNA, one strand shown
# T5 sequence: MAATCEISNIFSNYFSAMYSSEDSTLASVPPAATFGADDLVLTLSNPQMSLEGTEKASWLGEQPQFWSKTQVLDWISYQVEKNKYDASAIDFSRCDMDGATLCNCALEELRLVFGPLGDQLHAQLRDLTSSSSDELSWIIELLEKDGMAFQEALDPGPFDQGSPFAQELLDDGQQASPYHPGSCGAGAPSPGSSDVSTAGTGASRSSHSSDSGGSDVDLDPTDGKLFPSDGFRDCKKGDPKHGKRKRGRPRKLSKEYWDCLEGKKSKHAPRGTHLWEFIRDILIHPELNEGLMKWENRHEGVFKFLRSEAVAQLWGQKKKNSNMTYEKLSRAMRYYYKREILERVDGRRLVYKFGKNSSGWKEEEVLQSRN
# Outline: as §1
# CRX = CRX (Homo sapiens, UniProt O43186 1-299); settings: protein: recombinant; tags: N-terminal GST; dsDNA, one strand shown
# Sequence of CRX (O43186 whole entry): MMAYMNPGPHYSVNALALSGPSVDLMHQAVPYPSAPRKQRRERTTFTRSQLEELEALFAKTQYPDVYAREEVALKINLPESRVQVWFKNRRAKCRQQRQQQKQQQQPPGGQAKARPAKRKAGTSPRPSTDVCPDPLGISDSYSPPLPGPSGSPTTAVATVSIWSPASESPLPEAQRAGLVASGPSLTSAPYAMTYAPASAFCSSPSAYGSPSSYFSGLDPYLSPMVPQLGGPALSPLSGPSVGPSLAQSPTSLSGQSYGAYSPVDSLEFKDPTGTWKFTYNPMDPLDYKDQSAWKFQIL
# Outline: as §1
# ETV1 = ETV1 (Homo sapiens, UniProt P50549 1-477); settings: protein: recombinant; tags: N-terminal GST; dsDNA, one strand shown
# Sequence of ETV1 (P50549 whole entry): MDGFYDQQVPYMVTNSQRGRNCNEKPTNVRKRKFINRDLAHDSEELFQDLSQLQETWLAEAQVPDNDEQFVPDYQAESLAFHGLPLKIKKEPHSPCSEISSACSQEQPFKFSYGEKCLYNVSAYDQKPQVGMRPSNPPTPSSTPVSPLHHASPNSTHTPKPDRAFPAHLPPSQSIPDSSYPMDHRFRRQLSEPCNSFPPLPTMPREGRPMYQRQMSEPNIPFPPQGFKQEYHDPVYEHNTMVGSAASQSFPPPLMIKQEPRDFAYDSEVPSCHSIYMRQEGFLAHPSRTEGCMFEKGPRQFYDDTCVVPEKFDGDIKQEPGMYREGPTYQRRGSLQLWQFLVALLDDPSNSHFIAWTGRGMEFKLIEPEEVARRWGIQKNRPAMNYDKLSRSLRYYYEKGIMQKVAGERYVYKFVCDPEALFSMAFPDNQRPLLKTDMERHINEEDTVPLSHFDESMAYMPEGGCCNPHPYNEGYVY
# Outline: as §1
# ERF = biological target: T6, ERF (Homo sapiens, UniProt P50548 1-548); settings: protein: recombinant; tags: N-terminal GST; dsDNA, one strand shown
# T6 sequence: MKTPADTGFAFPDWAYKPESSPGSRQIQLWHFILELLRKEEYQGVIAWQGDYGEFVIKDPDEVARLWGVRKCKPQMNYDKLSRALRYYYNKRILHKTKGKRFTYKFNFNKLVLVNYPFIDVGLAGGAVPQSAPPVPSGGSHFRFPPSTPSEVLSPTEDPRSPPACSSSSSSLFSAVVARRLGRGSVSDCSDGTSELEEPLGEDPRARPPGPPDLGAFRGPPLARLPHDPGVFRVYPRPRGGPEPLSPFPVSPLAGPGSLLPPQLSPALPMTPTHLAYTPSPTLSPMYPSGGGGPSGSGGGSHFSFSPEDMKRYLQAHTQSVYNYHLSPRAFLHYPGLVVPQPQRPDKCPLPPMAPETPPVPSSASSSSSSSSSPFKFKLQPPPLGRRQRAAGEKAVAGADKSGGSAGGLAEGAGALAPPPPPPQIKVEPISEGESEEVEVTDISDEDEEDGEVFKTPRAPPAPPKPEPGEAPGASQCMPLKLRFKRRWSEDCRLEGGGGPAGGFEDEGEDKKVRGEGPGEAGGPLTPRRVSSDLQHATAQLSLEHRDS
# Outline: as §1
# ETV3L = biological target: T7, ETV3L (Homo sapiens, UniProt Q6ZN32 1-361); settings: protein: recombinant; tags: N-terminal GST; dsDNA, one strand shown
# T7 sequence: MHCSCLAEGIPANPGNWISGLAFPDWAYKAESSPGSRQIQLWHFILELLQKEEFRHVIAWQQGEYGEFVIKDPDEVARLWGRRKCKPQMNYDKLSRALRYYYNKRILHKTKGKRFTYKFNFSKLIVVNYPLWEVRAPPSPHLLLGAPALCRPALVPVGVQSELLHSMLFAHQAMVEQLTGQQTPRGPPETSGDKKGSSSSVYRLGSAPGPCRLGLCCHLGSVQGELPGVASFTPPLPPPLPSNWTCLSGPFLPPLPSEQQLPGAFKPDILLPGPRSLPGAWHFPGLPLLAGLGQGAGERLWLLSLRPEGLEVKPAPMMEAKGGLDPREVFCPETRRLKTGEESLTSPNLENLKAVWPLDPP
# Outline: as §1
# ETS2 = biological target: T8, ETS2 (Homo sapiens, UniProt P15036 1-469); settings: protein: recombinant; tags: N-terminal GST; dsDNA, one strand shown
# T8 sequence: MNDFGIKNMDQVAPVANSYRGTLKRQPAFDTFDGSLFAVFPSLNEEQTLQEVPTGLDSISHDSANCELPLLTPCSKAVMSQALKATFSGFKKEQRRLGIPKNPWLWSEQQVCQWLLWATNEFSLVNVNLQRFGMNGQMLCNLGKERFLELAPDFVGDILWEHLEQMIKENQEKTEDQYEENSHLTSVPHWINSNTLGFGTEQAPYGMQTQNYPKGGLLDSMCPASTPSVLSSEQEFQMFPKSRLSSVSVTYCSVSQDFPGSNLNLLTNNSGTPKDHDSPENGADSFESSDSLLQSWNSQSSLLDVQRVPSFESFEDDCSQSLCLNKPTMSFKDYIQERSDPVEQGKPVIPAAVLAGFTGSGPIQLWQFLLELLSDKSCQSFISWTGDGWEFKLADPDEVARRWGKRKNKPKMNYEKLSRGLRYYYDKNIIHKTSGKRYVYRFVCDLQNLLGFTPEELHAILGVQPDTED
# Outline: as §1
# SPDEF = biological target: T9, SPDEF (Homo sapiens, UniProt O95238 1-335); settings: protein: recombinant; tags: N-terminal GST; dsDNA, one strand shown
# T9 sequence: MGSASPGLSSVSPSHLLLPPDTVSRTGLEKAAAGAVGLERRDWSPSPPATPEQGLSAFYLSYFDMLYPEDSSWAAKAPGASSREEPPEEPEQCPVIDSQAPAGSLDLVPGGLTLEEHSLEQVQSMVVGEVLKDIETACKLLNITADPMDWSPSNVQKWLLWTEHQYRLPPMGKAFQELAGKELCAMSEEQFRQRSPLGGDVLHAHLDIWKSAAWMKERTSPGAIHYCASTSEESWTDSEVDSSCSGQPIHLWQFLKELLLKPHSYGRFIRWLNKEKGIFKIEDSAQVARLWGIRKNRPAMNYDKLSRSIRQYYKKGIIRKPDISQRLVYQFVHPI
# Outline: as §1
# ETV7 = biological target: T10, ETV7 (Homo sapiens, UniProt Q9Y603 1-341); settings: protein: recombinant; tags: N-terminal GST; dsDNA, one strand shown
# T10 sequence: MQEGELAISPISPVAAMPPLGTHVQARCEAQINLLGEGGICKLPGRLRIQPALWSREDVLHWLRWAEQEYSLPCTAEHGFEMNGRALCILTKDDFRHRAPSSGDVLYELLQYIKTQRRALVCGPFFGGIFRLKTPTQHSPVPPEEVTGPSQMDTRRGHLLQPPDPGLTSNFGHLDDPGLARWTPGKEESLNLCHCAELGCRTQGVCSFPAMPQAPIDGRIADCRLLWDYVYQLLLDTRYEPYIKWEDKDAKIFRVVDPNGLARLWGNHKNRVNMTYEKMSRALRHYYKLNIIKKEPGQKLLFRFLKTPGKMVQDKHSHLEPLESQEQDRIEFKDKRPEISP
# Outline: as §1
# ELF5 = biological target: T11, ELF5 (Homo sapiens, UniProt Q9UKW6-2 1-255); settings: protein: recombinant; tags: N-terminal GST; dsDNA, one strand shown
# T11 sequence: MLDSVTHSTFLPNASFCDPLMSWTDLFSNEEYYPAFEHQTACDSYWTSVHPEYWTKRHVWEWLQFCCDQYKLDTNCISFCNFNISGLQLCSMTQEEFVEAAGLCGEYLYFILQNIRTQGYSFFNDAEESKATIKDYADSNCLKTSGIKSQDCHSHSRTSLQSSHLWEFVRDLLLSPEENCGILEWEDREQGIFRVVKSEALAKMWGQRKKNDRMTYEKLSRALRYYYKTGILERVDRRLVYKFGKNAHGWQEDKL
# Outline: as §1
# ETV3 = biological target: T12, ETV3 (Homo sapiens, UniProt P41162-2 1-143); settings: protein: recombinant; tags: N-terminal GST; dsDNA, one strand shown
# T12 sequence: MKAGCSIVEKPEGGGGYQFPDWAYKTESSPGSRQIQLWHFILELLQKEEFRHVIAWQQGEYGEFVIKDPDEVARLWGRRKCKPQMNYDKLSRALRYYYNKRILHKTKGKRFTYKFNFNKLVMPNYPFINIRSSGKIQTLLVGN
# Outline: as §1
# ETV6 = ETV6 (Homo sapiens, UniProt P41212 1-452); settings: protein: recombinant; tags: N-terminal GST; dsDNA, one strand shown
# Sequence of ETV6 (P41212 whole entry): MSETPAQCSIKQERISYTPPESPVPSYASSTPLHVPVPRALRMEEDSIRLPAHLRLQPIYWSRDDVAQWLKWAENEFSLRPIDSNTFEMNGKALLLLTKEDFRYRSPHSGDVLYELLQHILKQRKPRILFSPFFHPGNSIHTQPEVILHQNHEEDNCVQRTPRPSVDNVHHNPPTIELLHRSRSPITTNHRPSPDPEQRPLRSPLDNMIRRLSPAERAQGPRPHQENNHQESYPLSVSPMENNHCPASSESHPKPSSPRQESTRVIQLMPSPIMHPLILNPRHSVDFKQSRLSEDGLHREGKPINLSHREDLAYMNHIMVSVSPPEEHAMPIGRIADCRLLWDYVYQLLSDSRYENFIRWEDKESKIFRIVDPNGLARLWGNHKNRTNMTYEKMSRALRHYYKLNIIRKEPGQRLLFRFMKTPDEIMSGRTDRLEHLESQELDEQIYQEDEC
# Outline: as §1
sequence,measurement,setting,value
CGATGG,binding signal,FEV,"1.23 fold enrichment (6-mer frequency, TF over GST control)"
same,binding signal,ETV5,"1.28 fold enrichment (6-mer frequency, TF over GST control)"
same,binding signal,HSF1,"1.36 fold enrichment (6-mer frequency, TF over GST control)"
same,binding signal,SPIC,"1.31 fold enrichment (6-mer frequency, TF over GST control)"
same,binding signal,ELF4,"1.36 fold enrichment (6-mer frequency, TF over GST control)"
same,binding signal,ELK4,"1.46 fold enrichment (6-mer frequency, TF over GST control)"
same,binding signal,ETV2,"1.34 fold enrichment (6-mer frequency, TF over GST control)"
same,binding signal,ELF3,"1.15 fold enrichment (6-mer frequency, TF over GST control)"
same,binding signal,CRX,"1.14 fold enrichment (6-mer frequency, TF over GST control)"
same,binding signal,ETV1,"1.41 fold enrichment (6-mer frequency, TF over GST control)"
same,binding signal,ERF,"1.18 fold enrichment (6-mer frequency, TF over GST control)"
same,binding signal,ETV3L,"1.34 fold enrichment (6-mer frequency, TF over GST control)"
same,binding signal,ETS2,"1.33 fold enrichment (6-mer frequency, TF over GST control)"
same,binding signal,SPDEF,"1.29 fold enrichment (6-mer frequency, TF over GST control)"
same,binding signal,ETV7,"1.39 fold enrichment (6-mer frequency, TF over GST control)"
same,binding signal,ELF5,"1.18 fold enrichment (6-mer frequency, TF over GST control)"
same,binding signal,ETV3,"1.24 fold enrichment (6-mer frequency, TF over GST control)"
same,binding signal,ETV6,"1.33 fold enrichment (6-mer frequency, TF over GST control)"
